Hit rate of the full screen: of about 96,000 compounds, about 100 (0.1%) were called active.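 The calls were made as follows: active = displacement above 50% at 20 µM plus a fluorescence interference ratio under 1.5; inactive = the rest.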 The sample as a whole holds a higher share of actives than the screen did. Results with a measured potency or affinity are listed apart.

For the experiment, the target named is Bcl-2-like protein 10 (Homo sapiens) (UniProt Q9HD36). The experiment can be described thus: Bcl-B/TR3 peptide binding disruption – biochemical, fluorescence polarization, FITC-TR3 peptide, selectivity assay for Bfl-1 inhibitor project, primary screen (AID 748).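 Also: plate controls were wells without compound for no effect and wells lacking Bcl-B protein for full effect.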 The settings on record: FP displacement of FITC-TR3 peptide from Bcl-B; at 20 µM; active compounds read high. A general note: Fluorescence polarisation rises when a labelled molecule tumbles more slowly, as on binding a larger partner.
For the molecule `COC(=O)[C@H](Cc1ccccc1)NC(=O)NCc1ccc(S(N)(=O)=O)cc1`, the displacement was 3% (inactive). On to `Cc1cc(-c2csc(N)n2)c(C)n1CCC(C)C`, for which the displacement was 1.9% (inactive). In the case of `C=CCn1c(SCc2cc(=O)n3ccsc3n2)nc2scc(C3CC3)c2c1=O`, the displacement was -10.9% (inactive). For `CC(=O)c1ccc(NC(=O)c2noc3c2CCCCC3)cc1`, the displacement was -0.9% (inactive).

For the molecule `CSc1ccc(S(=O)(=O)Nc2ccc3c4c(cccc24)CC3)cc1`, the displacement was 0.8% (inactive). The value for `Cc1nc(NC(=O)COC(=O)C(NC(=O)c2ccco2)C(C)C)c(Cl)cc1Cl` (stereo unspecified) was 24.3% (inactive). The value for `COc1ccccc1N1CCN(C(=O)c2ccc(Br)s2)CC1` was -4.4% (inactive); that for `COc1ccc(OCCC(=O)OCC(=O)NCc2ccco2)cc1` was 16.1% (inactive); that for `Cc1ccc(O)c(C(=O)c2cnn(-c3ccccc3)c2)c1` was -8.5% (inactive). The value for `Cc1cc(=O)n2c3c(cccc13)CCC2` was -9.7% (inactive); that for `CSc1nc(NCc2ccco2)c2c3c(sc2n1)CN(C)CC3` was 0.3% (inactive).

For the molecule `Cc1ccc(S(=O)(=O)N2CCCC2)cc1C(=O)O`, the displacement was 27.9% (inactive). The value for `CCOc1cc(C(=O)Nc2ccon2)cc(OCC)c1OCC` was -15.8% (inactive). The value for `NC1=NS(=O)(=O)NC1c1cccc(Cl)c1` (stereo unspecified) was -0.7% (inactive); that for `Cc1cccc(OCCCC(=O)O)c1` was -8.7% (inactive); that for `O=C(Oc1ccc(-c2cn3c(n2)SCC3)cc1)c1ccccc1` was -5.6% (inactive). The value for `O=C(C1CCCN(Cc2ccncc2)C1)N1CCc2ccccc2C1` (stereo unspecified) was -14.9% (inactive); that for `CCN1CCN(c2cc(C)c3cc(NC(=O)c4cccnc4Cl)ccc3n2)CC1` was 25.4% (inactive). In the case of `Brc1ccc(C2Nc3cccc4cccc(c34)N2)o1`, the displacement was 17.6% (inactive). As to `CCCN(CCC)C(=O)Cn1c(=O)n(CCC(=O)NCCc2ccccc2)c(=O)c2ccccc21`, the displacement was 1.2% (inactive). As for `O=c1oc2c3c4c(cc2c2c1CCC2)OCCN4CCC3`, the displacement is 49.8% (inactive). The value for `O=C(N/N=C/c1cccc(F)c1)c1cc(-c2ccco2)nc2ccccc12` was 39.5% (inactive); that for `COc1ccc(N2Cc3cccc(C(=O)N4CCN(C(=O)c5ccco5)CC4)c3C2=O)cc1` was 36.1% (inactive).

With `Cc1cc(=O)oc2cc(OCC(=O)N3CCc4ccccc4C3)ccc12`, the displacement was -2.9% (inactive). The value for `CCOC(=O)C1CCN(C(C(=O)Nc2ccc3c(c2)OCCO3)c2ccccc2)CC1` (stereo unspecified) was -3.4% (inactive); that for `CC(C)(C)C1CCC2(CC1)Nc1cccc3cccc(c13)N2` was -38% (inactive). In the case of `Cc1ccc(S(=O)(=O)N2CCOCC2)cc1C(=O)OCC(=O)N1c2ccccc2NC(=O)C1(C)C`, the displacement is 25% (inactive). For the molecule `Nn1c(SCc2ccccc2)nnc1-c1ccco1`, the displacement is -4.8% (inactive). The value for `CC1(C)Cc2nc3nc(SCC(=O)NCc4ccccc4)n(-c4ccccc4)c(=O)c3cc2CO1` was -3.5% (inactive). The value for `O=C(NCc1ccccc1)c1ccc2nc(-c3ccco3)c(-c3ccco3)nc2c1` was 29.5% (inactive); that for `CN(C)S(=O)(=O)N(CC(=O)Nc1ccc(F)c(F)c1)c1ccccc1` was 18% (inactive); that for `CCc1c(C)nc2[nH]nc(-c3ccccc3)n2c1=O` was 3.2% (inactive). The value for `O=C(CSc1ccccc1Cl)c1ccco1` was 3.7% (inactive); that for `COc1cc(-c2nnc(SCc3ccccc3Cl)o2)cc(OC)c1OC` was -2.8% (inactive). Consider `Cc1cc(C)nc(Nc2ccc(N3CCOCC3)cc2)n1`, for which the displacement is 37.9% (inactive).

As to `CC1CN(S(=O)(=O)c2cccc(C(=O)OCc3cc(=O)oc4cc(O)ccc34)c2)CC(C)O1` (stereo unspecified), the displacement was 16.7% (inactive).

For the origin of these results see PubChem BioAssay AID748 (Sanford-Burnham Center for Chemical Genomics, 2007).
